This passage reports binding signal results from publication PMC7862700, “An all-to-all approach to the identification of sequence-specific readers for epigenetic DNA modifications on cytosine”.

Assay in all cases: DAPPL (digital affinity profiling via proximity ligation, sequencing); 10 mM Tris-HCl pH 7.5, 50 mM NaCl, 1 mM DTT, 4% glycerol, room temperature, 30 min; GST-TFs on glutathione beads, 16-mer random dsDNA library, 0.1% formaldehyde crosslink after washing; high values mean tight binding
One test addresses T1, FEV (Homo sapiens, UniProt Q99581 1-238).
T1 sequence: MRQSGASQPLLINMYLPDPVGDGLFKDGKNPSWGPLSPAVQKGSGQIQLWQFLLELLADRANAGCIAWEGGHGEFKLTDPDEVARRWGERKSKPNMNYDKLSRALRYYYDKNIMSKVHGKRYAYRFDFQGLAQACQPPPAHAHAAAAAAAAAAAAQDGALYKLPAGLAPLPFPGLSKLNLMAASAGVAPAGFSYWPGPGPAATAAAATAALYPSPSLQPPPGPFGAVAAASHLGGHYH
As to conditions: protein: recombinant; tags: N-terminal GST; dsDNA, one strand shown. In a few lines: (§1)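 Human transcription factors were made in yeast as GST fusions, captured on glutathione beads and barcoded with DNA. With a tag-only sample included, the pool was incubated with 200 nmole of a random double-stranded 16-mer DNA library in Tris/NaCl/DTT/glycerol buffer at room temperature for 30 min, then crosslinked with 0.1% formaldehyde after washing, ligated by proximity, amplified and sequenced. For binding signal, each hexamer's read frequency for a factor is divided by its frequency for the tag-only sample.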

A further test has as its target ETV5 (Homo sapiens, UniProt P41161 1-510). To be noted: protein: recombinant; tags: N-terminal GST; dsDNA, one strand shown. In a few lines:
as §1

Another test deals with HSF1 (Homo sapiens, UniProt Q00613 1-529). To be noted: protein: recombinant; tags: N-terminal GST; chain copies: 3; dsDNA, one strand shown. In short, it runs like this:
as §1

The target of another test is T2, SPIC (Homo sapiens, UniProt Q8N5J4 1-248).
T2 sequence: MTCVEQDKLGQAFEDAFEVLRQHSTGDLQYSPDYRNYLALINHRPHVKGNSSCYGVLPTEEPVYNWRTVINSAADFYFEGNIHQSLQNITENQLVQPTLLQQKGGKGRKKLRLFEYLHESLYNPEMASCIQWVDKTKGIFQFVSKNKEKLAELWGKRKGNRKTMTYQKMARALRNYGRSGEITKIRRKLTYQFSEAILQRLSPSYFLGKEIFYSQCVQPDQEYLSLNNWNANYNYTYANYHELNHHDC
As to conditions: protein: recombinant; tags: N-terminal GST; dsDNA, one strand shown. In short, it runs like this:
as §1

A further test deals with ELF4 (Homo sapiens, UniProt Q99607 1-663). To be noted: protein: recombinant; tags: N-terminal GST; dsDNA, one strand shown. In a few lines: as §1
Chain of ELF4 (Q99607 whole entry): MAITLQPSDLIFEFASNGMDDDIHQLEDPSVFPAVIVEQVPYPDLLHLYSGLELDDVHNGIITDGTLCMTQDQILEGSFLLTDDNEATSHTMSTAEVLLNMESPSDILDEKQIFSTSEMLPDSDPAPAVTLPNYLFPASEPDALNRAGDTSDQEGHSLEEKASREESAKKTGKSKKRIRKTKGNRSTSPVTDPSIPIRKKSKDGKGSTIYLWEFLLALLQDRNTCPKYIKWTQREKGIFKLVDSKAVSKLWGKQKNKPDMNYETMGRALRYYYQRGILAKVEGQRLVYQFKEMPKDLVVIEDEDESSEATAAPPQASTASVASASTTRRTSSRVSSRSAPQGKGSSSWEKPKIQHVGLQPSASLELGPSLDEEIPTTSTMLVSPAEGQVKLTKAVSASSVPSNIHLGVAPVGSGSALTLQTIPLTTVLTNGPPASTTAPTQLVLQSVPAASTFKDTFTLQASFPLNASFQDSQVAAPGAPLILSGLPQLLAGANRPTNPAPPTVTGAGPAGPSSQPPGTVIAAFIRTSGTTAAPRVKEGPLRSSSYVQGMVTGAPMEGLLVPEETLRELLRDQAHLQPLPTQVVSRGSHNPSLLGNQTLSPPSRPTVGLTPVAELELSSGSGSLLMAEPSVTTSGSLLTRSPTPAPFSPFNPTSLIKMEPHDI
Another test concerns the target T3, ELK4 (Homo sapiens, UniProt P28324-2 1-405).
T3 sequence: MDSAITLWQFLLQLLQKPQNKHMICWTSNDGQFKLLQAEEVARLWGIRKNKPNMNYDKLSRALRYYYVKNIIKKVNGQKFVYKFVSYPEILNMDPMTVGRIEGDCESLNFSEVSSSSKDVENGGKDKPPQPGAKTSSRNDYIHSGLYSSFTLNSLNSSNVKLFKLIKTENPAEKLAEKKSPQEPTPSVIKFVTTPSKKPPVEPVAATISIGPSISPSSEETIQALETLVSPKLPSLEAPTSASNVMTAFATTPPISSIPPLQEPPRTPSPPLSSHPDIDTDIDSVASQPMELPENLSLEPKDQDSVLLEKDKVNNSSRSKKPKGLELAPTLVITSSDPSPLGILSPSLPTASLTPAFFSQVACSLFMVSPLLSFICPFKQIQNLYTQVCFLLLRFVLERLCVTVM
As to conditions: protein: recombinant; tags: N-terminal GST; dsDNA, one strand shown. In short, it runs like this:
as §1

The target in a further test is T4, ETV2 (Homo sapiens, UniProt O00321 1-342).
T4 sequence: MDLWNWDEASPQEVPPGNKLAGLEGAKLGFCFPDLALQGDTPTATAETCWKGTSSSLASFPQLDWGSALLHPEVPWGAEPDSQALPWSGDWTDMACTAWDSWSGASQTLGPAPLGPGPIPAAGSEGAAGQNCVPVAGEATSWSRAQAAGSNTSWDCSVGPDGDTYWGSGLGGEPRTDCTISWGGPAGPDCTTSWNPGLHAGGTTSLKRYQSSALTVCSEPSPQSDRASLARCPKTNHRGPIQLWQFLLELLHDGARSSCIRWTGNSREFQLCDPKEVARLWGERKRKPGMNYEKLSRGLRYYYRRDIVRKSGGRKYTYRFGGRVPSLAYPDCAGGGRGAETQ
As to conditions: protein: recombinant; tags: N-terminal GST; dsDNA, one strand shown. In a few lines: as §1

A further test addresses T5, ELF3 (Homo sapiens, UniProt P78545 1-371).
T5 sequence: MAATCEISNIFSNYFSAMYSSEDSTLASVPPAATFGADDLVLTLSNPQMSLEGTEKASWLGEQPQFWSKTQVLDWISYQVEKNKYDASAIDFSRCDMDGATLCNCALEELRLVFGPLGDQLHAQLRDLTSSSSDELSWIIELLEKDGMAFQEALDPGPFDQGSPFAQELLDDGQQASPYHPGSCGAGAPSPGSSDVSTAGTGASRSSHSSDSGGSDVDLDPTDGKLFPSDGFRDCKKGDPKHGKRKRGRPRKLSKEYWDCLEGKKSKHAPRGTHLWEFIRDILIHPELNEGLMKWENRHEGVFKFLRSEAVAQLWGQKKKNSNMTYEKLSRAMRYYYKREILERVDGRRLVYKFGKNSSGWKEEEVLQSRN
To be noted: protein: recombinant; tags: N-terminal GST; dsDNA, one strand shown. In short, it runs like this:
as §1

For the next test, the target named is CRX (Homo sapiens, UniProt O43186 1-299). As to conditions: protein: recombinant; tags: N-terminal GST; dsDNA, one strand shown. In short, it runs like this: as §1
Chain of CRX (O43186 whole entry): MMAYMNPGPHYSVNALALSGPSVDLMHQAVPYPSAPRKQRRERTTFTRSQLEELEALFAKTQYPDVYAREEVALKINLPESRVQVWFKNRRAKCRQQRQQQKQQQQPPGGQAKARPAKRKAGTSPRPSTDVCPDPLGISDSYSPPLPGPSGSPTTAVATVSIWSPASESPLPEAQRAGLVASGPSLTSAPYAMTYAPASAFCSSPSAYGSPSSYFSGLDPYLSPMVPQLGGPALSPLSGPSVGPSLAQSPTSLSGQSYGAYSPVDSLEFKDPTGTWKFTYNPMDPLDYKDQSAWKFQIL
The target of the next test is ETV1 (Homo sapiens, UniProt P50549 1-477). As to conditions: protein: recombinant; tags: N-terminal GST; dsDNA, one strand shown. In a few lines: as §1
Chain of ETV1 (P50549 whole entry): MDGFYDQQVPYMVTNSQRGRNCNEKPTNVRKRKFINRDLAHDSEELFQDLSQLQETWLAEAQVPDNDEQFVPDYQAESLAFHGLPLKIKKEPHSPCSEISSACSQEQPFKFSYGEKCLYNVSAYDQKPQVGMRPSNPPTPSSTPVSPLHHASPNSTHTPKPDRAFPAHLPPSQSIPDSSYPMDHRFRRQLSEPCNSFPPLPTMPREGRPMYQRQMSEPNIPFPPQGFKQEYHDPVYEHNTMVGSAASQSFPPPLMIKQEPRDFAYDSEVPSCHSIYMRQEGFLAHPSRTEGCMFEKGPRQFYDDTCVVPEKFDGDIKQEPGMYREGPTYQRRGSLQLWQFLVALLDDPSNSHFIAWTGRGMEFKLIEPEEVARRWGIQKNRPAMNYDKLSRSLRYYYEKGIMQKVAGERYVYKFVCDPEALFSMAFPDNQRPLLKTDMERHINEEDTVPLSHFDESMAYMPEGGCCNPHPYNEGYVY
For a further test, the target named is T6, ERF (Homo sapiens, UniProt P50548 1-548).
T6 sequence: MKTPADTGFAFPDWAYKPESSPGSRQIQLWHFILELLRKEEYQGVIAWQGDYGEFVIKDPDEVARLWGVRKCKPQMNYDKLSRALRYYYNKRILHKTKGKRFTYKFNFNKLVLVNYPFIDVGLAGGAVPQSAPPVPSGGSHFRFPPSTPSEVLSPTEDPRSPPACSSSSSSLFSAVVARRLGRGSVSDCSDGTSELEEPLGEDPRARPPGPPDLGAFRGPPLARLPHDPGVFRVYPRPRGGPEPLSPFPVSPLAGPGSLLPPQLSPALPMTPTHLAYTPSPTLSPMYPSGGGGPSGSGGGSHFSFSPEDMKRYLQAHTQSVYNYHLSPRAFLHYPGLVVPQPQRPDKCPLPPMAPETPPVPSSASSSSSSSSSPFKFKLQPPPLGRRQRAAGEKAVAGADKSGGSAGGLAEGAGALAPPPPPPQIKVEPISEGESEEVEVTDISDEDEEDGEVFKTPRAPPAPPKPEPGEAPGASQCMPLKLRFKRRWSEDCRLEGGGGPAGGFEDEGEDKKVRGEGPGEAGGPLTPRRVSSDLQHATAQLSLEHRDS
To be noted: protein: recombinant; tags: N-terminal GST; dsDNA, one strand shown. In short, it runs like this: as §1

The target in a further test is T7, ETV3L (Homo sapiens, UniProt Q6ZN32 1-361).
T7 sequence: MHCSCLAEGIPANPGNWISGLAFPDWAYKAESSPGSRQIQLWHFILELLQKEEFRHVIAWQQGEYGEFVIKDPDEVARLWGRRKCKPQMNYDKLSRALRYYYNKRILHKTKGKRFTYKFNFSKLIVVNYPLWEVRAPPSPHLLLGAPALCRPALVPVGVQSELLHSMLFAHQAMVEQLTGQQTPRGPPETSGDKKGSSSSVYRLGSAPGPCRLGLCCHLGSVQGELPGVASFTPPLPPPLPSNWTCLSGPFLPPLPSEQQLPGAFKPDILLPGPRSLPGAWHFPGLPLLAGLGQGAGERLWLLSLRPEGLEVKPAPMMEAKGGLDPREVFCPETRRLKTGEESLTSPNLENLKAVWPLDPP
As to conditions: protein: recombinant; tags: N-terminal GST; dsDNA, one strand shown. In a few lines: as §1

For the next test, the target named is T8, ETS2 (Homo sapiens, UniProt P15036 1-469).
T8 sequence: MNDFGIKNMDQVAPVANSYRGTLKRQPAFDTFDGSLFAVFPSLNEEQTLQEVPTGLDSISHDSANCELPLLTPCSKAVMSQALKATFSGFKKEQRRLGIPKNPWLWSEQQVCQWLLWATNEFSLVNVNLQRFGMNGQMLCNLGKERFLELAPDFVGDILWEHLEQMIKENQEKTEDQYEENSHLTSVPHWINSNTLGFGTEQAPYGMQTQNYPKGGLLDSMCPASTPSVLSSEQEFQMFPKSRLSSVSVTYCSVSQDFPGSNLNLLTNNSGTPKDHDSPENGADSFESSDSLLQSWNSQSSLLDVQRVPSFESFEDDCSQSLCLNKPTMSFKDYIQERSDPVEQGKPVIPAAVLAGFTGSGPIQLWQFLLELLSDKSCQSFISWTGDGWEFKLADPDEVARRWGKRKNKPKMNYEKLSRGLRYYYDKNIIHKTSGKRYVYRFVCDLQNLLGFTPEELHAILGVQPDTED
As to conditions: protein: recombinant; tags: N-terminal GST; dsDNA, one strand shown. In a few lines:
as §1

In the next test the target is T9, SPDEF (Homo sapiens, UniProt O95238 1-335).
T9 sequence: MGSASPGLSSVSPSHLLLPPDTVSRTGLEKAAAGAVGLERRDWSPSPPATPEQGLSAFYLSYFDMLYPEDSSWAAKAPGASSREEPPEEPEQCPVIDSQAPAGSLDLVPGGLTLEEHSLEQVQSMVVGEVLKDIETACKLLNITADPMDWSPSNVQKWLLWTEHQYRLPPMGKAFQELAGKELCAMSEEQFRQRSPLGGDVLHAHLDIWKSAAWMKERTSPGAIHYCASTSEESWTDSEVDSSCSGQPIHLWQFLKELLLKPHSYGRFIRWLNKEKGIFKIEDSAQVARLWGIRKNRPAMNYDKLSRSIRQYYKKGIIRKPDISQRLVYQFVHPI
To be noted: protein: recombinant; tags: N-terminal GST; dsDNA, one strand shown. In a few lines: as §1

The target of a further test is T10, ETV7 (Homo sapiens, UniProt Q9Y603 1-341).
T10 sequence: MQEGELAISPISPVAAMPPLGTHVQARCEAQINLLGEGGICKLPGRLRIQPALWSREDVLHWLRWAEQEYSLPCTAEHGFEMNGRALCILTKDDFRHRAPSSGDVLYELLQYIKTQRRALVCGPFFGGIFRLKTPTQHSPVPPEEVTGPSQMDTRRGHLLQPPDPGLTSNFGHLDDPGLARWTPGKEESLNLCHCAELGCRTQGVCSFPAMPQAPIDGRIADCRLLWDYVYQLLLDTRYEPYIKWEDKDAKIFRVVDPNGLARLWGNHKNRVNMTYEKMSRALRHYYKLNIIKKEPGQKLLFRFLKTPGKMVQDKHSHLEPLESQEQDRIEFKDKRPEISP
As to conditions: protein: recombinant; tags: N-terminal GST; dsDNA, one strand shown. In short, it runs like this: as §1

The target in a further test is T11, ELF5 (Homo sapiens, UniProt Q9UKW6-2 1-255).
T11 sequence: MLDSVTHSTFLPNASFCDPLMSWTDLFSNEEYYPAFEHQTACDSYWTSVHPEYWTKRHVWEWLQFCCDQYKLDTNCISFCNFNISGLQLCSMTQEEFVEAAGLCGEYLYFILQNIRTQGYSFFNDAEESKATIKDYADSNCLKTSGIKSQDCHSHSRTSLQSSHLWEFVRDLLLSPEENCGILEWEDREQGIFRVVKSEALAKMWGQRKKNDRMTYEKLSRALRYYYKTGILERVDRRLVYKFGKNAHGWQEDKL
As to conditions: protein: recombinant; tags: N-terminal GST; dsDNA, one strand shown. In short, it runs like this: as §1

Another test has as its target T12, ETV3 (Homo sapiens, UniProt P41162-2 1-143).
T12 sequence: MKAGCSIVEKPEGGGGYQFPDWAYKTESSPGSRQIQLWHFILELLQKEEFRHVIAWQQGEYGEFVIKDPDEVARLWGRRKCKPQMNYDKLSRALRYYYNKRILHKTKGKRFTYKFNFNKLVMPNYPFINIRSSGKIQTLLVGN
To be noted: protein: recombinant; tags: N-terminal GST; dsDNA, one strand shown. In short, it runs like this: as §1

For another test, the target named is ETV6 (Homo sapiens, UniProt P41212 1-452). To be noted: protein: recombinant; tags: N-terminal GST; dsDNA, one strand shown. In short, it runs like this: as §1
Chain of ETV6 (P41212 whole entry): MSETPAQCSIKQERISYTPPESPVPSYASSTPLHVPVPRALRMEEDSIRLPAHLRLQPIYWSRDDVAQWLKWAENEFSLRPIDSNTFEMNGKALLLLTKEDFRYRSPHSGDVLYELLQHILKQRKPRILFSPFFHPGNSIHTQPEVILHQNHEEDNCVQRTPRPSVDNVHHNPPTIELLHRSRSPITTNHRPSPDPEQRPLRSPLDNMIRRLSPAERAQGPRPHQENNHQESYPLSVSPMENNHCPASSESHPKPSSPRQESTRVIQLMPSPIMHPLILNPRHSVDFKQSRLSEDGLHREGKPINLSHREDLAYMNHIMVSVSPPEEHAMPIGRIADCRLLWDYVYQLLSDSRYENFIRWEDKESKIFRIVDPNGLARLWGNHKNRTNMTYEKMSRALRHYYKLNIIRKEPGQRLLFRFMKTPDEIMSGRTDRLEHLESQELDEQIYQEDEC

Chain of ETV5 (P41161 whole entry): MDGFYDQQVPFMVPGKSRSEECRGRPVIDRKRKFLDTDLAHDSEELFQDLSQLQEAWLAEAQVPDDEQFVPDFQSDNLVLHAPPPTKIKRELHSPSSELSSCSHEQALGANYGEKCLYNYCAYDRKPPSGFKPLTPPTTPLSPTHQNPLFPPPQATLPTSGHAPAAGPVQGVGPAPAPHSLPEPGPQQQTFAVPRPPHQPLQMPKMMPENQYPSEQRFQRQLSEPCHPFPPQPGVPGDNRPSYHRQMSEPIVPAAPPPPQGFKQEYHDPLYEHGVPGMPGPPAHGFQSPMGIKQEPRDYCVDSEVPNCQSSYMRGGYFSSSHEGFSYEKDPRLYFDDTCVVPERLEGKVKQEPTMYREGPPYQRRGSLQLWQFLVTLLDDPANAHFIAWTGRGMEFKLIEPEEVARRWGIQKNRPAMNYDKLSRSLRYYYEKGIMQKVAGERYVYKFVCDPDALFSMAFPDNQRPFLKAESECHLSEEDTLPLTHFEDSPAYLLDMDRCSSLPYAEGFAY
Chain of HSF1 (Q00613 whole entry): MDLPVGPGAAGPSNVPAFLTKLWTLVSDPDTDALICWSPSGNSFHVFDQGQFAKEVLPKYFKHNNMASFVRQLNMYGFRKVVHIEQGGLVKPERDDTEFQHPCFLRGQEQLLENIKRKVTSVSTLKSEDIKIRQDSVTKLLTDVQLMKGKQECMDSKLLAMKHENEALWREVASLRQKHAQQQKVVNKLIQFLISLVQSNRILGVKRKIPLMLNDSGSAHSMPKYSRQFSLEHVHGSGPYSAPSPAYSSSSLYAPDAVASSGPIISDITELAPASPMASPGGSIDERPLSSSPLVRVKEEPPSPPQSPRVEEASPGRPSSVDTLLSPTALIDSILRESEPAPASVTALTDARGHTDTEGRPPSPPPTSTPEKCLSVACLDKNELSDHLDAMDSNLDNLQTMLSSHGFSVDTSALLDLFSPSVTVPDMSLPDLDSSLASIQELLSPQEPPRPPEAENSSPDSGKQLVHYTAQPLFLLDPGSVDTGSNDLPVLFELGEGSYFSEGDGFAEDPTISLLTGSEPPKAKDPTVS

As to AACCTG, the binding signal in the test with FEV is 1.2 fold enrichment (6-mer frequency, TF over GST control); with ETV5 it was 1.16 fold enrichment (6-mer frequency, TF over GST control); in the test with HSF1 it was 1.03 fold enrichment (6-mer frequency, TF over GST control); with SPIC, 1.04 fold enrichment (6-mer frequency, TF over GST control); in the test with ELF4, 1.25 fold enrichment (6-mer frequency, TF over GST control); in the test with ELK4, 1.3 fold enrichment (6-mer frequency, TF over GST control). Also, the binding signal in the test with ETV2 is 1.16 fold enrichment (6-mer frequency, TF over GST control); with ELF3, 1.12 fold enrichment (6-mer frequency, TF over GST control); with CRX, 1.1 fold enrichment (6-mer frequency, TF over GST control); with ETV1 it was 1.14 fold enrichment (6-mer frequency, TF over GST control); with ERF, 1.17 fold enrichment (6-mer frequency, TF over GST control); with ETV3L it was 1.08 fold enrichment (6-mer frequency, TF over GST control). For the same sequence, the binding signal was 1.27 fold enrichment (6-mer frequency, TF over GST control) with ETS2; 1.13 fold enrichment (6-mer frequency, TF over GST control) with SPDEF; 1.21 fold enrichment (6-mer frequency, TF over GST control) with ETV7; 1.16 fold enrichment (6-mer frequency, TF over GST control) with ELF5; 1.2 fold enrichment (6-mer frequency, TF over GST control) with ETV3; 1.14 fold enrichment (6-mer frequency, TF over GST control) in the test with ETV6.
